Screening results as filed in PubChem BioAssay.
HGIII-sPLA2 inh: human group III sPLA2 inhibitors, primary screen, biochemical, QFRET, BODIPY PC-A2 liposome substrate | QFRET BODIPY PC-A2 liposome hydrolysis, fluorescence | actives 0.56% (n = 370,000) | inhibition, % at 12.2 µM | Group 3 secretory phospholipase A2 (Homo sapiens), Q9NZ20;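 active = inhibition above mean plus 3 SD of compounds lying within the high and low control bounds, cut at about 19% in these data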
ADAM17 inh: ADAM17 inhibitors, primary screen, biochemical, QFRET | Disintegrin and metalloproteinase domain-containing protein 17 (Homo sapiens), P78536 | recombinant ADAM17, EDANS/DABCYL FRET peptide cleavage | inhibition, % at 6.95 µM | actives 0.83% (n = 370,000) | AID 720648, 2013;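 active = inhibition above the mean of compounds lying between control limits plus 3 SD, set per campaign, cut at about 8.5% in these data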
ADAM10 inh: human ADAM10 inhibitors, primary screen, biochemical, QFRET, HTS. recombinant ADAM10, EDANS/DABCYL FRET peptide cleavage, 3 h. inhibition, % at 7 µM. actives 0.62% (n = 370,000);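 active = inhibition above a per-campaign cutoff equal to the mean of compounds falling between control-based bounds plus 3 SD, cut at about 20% in these data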
FAS TE block: FAS thioesterase domain inhibitors, primary screen, biochemical, fluorescence intensity, uHTS; Fatty acid synthase (Homo sapiens), P49327; recombinant FAS-TE, OMFH fluorogenic substrate, fluorescence endpoint; inhibition, % at 15 µM; actives 0.67% (n = 360,000); AID 602261, 2012;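 active = compounds whose normalised, plate-corrected inhibition of enzyme fluorescence in the single-dose primary screen is 50% or more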
GRIN3A LBD mod: binders of NR3A ligand-binding domain, primary screen, biophysical, differential scanning fluorimetry, uHTS | Tm shift relative to glycine control, % at 25 µM | NR3A LBD differential scanning fluorimetry, Tm shift; 0% = protein alone, 100% = glycine-bound protein | Glutamate receptor ionotropic, NMDA 3A (GRIN3A) ligand-binding domain | actives 2.5% (n = 340,000);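 active = melting temperature shift of at least 10% of the positive control shift, at one fixed dose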
Numbers stand for hits. A selection: hits, their analogues and other compounds. The true share with any hit is near 4.3%.

Cc1ccc(NC(=O)c2ccc(NS(=O)(=O)c3c(C)noc3C)cc2)cc1C was read as HGIII-sPLA2 inh inactive, ADAM17 inh inactive, ADAM10 inh inactive, FAS TE block inactive and GRIN3A LBD mod 30.1.
`COc1ccc2[nH]c(C(=O)N/N=C/c3ccc(O)cc3O)cc2c1` gave HGIII-sPLA2 inh inactive, ADAM17 inh inactive, ADAM10 inh inactive, FAS TE block inactive and GRIN3A LBD mod 13.3.
`COc1ccc2cc(C(=O)N/N=C/c3cc(OC)c(OC)c(OC)c3)[nH]c2c1` gave HGIII-sPLA2 inh inactive, ADAM17 inh inactive, ADAM10 inh inactive, FAS TE block inactive and GRIN3A LBD mod 18.8.
C/C(=N\Nc1nc2ccccc2[nH]1)c1ccc(Cl)s1 was read as HGIII-sPLA2 inh inactive, ADAM17 inh inactive, ADAM10 inh inactive, FAS TE block inactive and GRIN3A LBD mod 15.9.
CC(C)CNC(=O)OCc1cn(Cc2ccccc2C(F)(F)F)nn1 was read as HGIII-sPLA2 inh inactive, ADAM17 inh inactive and ADAM10 inh inactive.
CC(=O)c1c2c3c(cccc3n(C)c1=O)C(=O)c1ccccc1-2 was read as GRIN3A LBD mod inactive.
For Cc1noc(C)c1S(=O)(=O)N(C)C[C@H]1Oc2c(NC(=O)Nc3ccc(C(F)(F)F)cc3)cccc2C(=O)N([C@H](C)CO)C[C@@H]1C the results were HGIII-sPLA2 inh inactive, ADAM17 inh inactive, ADAM10 inh inactive, FAS TE block inactive and GRIN3A LBD mod 10.5.
Screening COc1ccc(C(=O)N/N=C/c2cc(Br)ccc2O)cc1OC returned HGIII-sPLA2 inh inactive, ADAM17 inh inactive, ADAM10 inh inactive, FAS TE block inactive and GRIN3A LBD mod inactive.
`Cc1cc2c(cc1C)CSC(c1ccc(O)cc1)SC2` gave HGIII-sPLA2 inh inactive, ADAM17 inh inactive, ADAM10 inh inactive, FAS TE block inactive and GRIN3A LBD mod inactive.
CN1c2ccsc2C(O)=C(C(=S)Nc2ccc(F)c(Cl)c2)S1(=O)=O was read as HGIII-sPLA2 inh inactive, ADAM17 inh inactive, ADAM10 inh inactive, FAS TE block inactive and GRIN3A LBD mod 26.
`O=C1CCC[C@H]2C[C@H](NCc3ccc(Br)cc3)CC[C@]23CCCN13` gave HGIII-sPLA2 inh inactive, ADAM17 inh inactive and ADAM10 inh inactive.
`Nc1c(C(=O)Nc2ccccc2)c2nc3ccccc3nc2n1-c1ccc(O)cc1` gave HGIII-sPLA2 inh inactive, ADAM17 inh inactive, ADAM10 inh inactive, FAS TE block inactive and GRIN3A LBD mod 20.8.
For COc1cc(N/N=C(\C)c2ccc(O)c(C)c2)nc(-c2ccccc2)n1 the results were HGIII-sPLA2 inh inactive, ADAM17 inh inactive, ADAM10 inh inactive, FAS TE block inactive and GRIN3A LBD mod 22.
CCOC(=O)c1sc2ncn(/N=C/c3ccc(O)c(OC)c3)c(=O)c2c1C was read as HGIII-sPLA2 inh inactive, ADAM17 inh inactive, ADAM10 inh inactive, FAS TE block inactive and GRIN3A LBD mod inactive.
For COc1cc(/C=N/NC(=O)c2cc(-c3cccs3)nc3ccccc23)ccc1O the results were HGIII-sPLA2 inh inactive, ADAM17 inh inactive, ADAM10 inh inactive, FAS TE block inactive and GRIN3A LBD mod inactive.
CCCC(=O)Nc1ccc(-c2csc(N/N=C\c3ccncc3)n2)cc1 was read as HGIII-sPLA2 inh inactive, ADAM17 inh inactive, ADAM10 inh inactive, FAS TE block inactive and GRIN3A LBD mod 18.
Cn1cccc1-c1nc2ccc(NC(=O)c3ccco3)cc2[nH]1 was read as HGIII-sPLA2 inh inactive, ADAM17 inh inactive, ADAM10 inh inactive, FAS TE block inactive and GRIN3A LBD mod inactive.
`O=C(Cn1nnc2ccccc2c1=O)NCCc1ccccc1` gave HGIII-sPLA2 inh inactive, ADAM17 inh inactive, ADAM10 inh inactive, FAS TE block inactive and GRIN3A LBD mod 18.
CCn1c(C)cs/c1=N\S(=O)(=O)c1ccccc1 was read as HGIII-sPLA2 inh inactive, ADAM17 inh inactive, ADAM10 inh inactive, FAS TE block inactive and GRIN3A LBD mod inactive.
Screening COc1ccc(-n2c(SC/C=C/c3ccccc3)nnc2-c2cccs2)cc1 returned HGIII-sPLA2 inh inactive, ADAM17 inh inactive and ADAM10 inh inactive.
